Laboratory results reported in PubChem BioAssay AID1438 (Sanford-Burnham Center for Chemical Genomics, 2008).
Hit rate of the full screen: of about 2,200 compounds, about 45 (2%) were called active. These entries were drawn from the full list. Results with a measured potency or affinity are listed apart. A number with no mark means an inactive call. How the calls were made is not given here.

What follows are compounds tested against Runt-related transcription factor 1 (Homo sapiens) + Core-binding factor subunit beta (Homo sapiens) (UniProt Q01196+Q13951) (assay: inhibitors of RUNX1 Runt–CBFb-SMMHC binding, biochemical, TR-FRET (AID 1438)). Details: TR-FRET Runt domain–CBFb-SMMHC binding, at 20 µM, stronger effect = higher value.
Runt-related transcription factor 1 (Homo sapiens) + Core-binding factor subunit beta (Homo sapiens), sequence (Q01196 whole entry, looked up, the tested form may be a part): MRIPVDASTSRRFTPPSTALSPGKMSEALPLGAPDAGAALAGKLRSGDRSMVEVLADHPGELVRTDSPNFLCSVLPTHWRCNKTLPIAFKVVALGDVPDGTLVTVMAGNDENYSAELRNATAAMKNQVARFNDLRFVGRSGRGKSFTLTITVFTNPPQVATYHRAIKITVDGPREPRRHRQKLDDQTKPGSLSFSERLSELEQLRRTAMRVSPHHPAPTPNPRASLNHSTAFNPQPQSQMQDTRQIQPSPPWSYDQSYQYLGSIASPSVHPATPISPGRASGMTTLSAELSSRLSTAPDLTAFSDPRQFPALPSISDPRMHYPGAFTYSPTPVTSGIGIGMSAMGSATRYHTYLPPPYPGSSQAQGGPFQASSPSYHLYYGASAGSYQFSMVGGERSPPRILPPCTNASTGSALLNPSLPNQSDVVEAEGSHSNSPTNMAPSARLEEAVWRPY
Runt-related transcription factor 1 (Homo sapiens) + Core-binding factor subunit beta (Homo sapiens), sequence (Q13951 whole entry, looked up, the tested form may be a part): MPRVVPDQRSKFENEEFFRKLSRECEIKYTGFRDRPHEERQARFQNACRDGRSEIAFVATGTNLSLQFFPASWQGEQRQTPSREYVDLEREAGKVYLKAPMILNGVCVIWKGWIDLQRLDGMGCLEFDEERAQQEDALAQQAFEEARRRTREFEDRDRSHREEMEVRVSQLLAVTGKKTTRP

| SMILES | inhibition |
| --- | --- |
| CC(C)Cn1c(N)c(C(=O)NCCN2CCOCC2)c2nc3ccccc3nc21 | 46.7% |
| CCN(CC)c1ccc2cc(C(=O)Nc3cccnc3N3CCOCC3)c(=O)oc2c1 | -26.6% |
| CNC(=O)/C(C#N)=C/c1c(N(Cc2ccccc2)Cc2ccccc2)nc2c(C)cccn2c1=O | -14.8% |
| N#Cc1c2c(c(Nc3ccccc3)n3c1nc1ccccc13)CCC2 | 33.8% |
| CCOC(=O)c1cc2c(=O)n3ccccc3nc2n(Cc2ccco2)c1=NC(=O)c1cccc(OC)c1 | -10.1% |
| CCN1CCc2c(C#N)c(N3CCOCC3)nc(NCc3ccccc3)c2C1 | 35.4% |
| COc1ccc(C2C3=C(CC(C)(C)CC3=O)Nc3c2c(=O)[nH]c2nc(C)nn32)cc1 (stereo not drawn) | 17.2% |
| C=CCNC(=O)/C(C#N)=C/c1c(N(Cc2ccccc2)Cc2ccccc2)nc2ccccn2c1=O | 19.2% |
| Cc1ccc(-n2c(=O)c(C#N)cc3c(=O)n4cccc(C)c4nc32)cc1 | 48.6% |
| CCn1c(O)c(C=Nc2ccccc2)sc1=S | -3.7% |
| COc1ccc(CCn2c(=N)c(C(=O)NCc3ccco3)cc3c(=O)n4cccc(C)c4nc32)cc1 | 21.9% |
| O=C(Nc1nccs1)c1ccccc1N=Cc1ccccc1 | 49.3% |
| COc1ccc(N2C3=C(C(=O)CC(C)(C)C3)C(c3cnn(C)c3)C3=C2CC(C)(C)CC3=O)cc1 | -7.6% |
| CCOC(=O)c1cc2c(=O)n3ccccc3nc2n(CC2CCCO2)c1=NC(=O)/C=C/c1ccccc1 (stereo not drawn) | 3.6% |
| COC(=O)C1C(O)CCC2CN3CCc4c([nH]c5ccccc45)C3CC21 (stereo not drawn) | -11.7% |
| Cc1cccc2cc(C#N)c(NCCNS(=O)(=O)c3ccccc3)nc12 | -12.6% |
| N#C/C(=C(/O)CCCl)c1ccccn1 | -8% |

| SMILES | inhibition |
| --- | --- |
| O=S(=O)(Nc1ccc(-c2nc3cccnc3s2)cc1)c1cccs1 | 29.2% |
| N#Cc1c(NC(=O)CSc2ncc(-c3ccccc3)n2CC2CCCO2)sc2c1CCCC2 (stereo not drawn) | -3.3% |
| CCCn1c(=N)c(C(=O)NC2CCCC2)cc2c(=O)n3cccc(C)c3nc21 | 2.5% |
| C=C(C)CNC(=S)Nc1sc2c(c1C(=O)OCC)CC(C)(C)OC2 | -9.8% |
| CC(=O)Nc1sc2c(c1C(N)=O)CCN(Cc1ccccc1)C2 | -0.2% |
| COc1ccc(CCn2c(N)c(C(=O)NCc3ccco3)c3nc4ccccc4nc32)cc1 | 46.3% |
| Cc1cccn2c(=O)c3cc(C(N)=S)c(=N)n(CCCOC(C)C)c3nc12 | 63.5% (active) |
| COCCN1C=C(C(=O)OC)C(c2ccccc2C(F)(F)F)C(C(=O)OC)=C1 | 44% |
| CCc1nnc(NC(=O)C2(C)COC(c3ccccc3)OC2)s1 (stereo not drawn) | -7% |
| Cc1ccccc1Oc1nc2c(C)cccn2c(=O)c1/C=C(\C#N)C(=O)NC1CCS(=O)(=O)C1 (stereo not drawn) | -12.5% |
| Cc1cccn2c(=O)c3cc(C(N)=S)c(=N)n(CCCN4CCOCC4)c3nc12 | -11.3% |
| Cc1ccc(C)c(OCCn2cc(/C=C(\C#N)C(=O)NCc3ccco3)c3ccccc32)c1 | 17.3% |
| CC(=O)N=c1c(C#N)cc2c(=O)n3ccccc3nc2n1CCCOC(C)C | 7.1% |
| CCOCCCn1c(=N)c(C(=O)NCc2ccc3c(c2)OCO3)cc2c(=O)n3cccc(C)c3nc21 | 1.9% |
| N=c1c(C(=O)NCc2ccc3c(c2)OCO3)cc2c(=O)n3ccccc3nc2n1Cc1cccnc1 | 48.7% |
| COc1ccc(N2C3=C(C(=O)CC(C)(C)C3)C(c3ccccc3OC)C3=C2CC(C)(C)CC3=O)cc1 | 2.8% |
